Reference: the supplement of paper PMC6555819

Assays:
Test in all cases: PBM binding z-score (relative to random genomic background probes); higher = stronger binding; sequences stand for … in GC…GCGATTGACAGCGTAGAATGAAGG
[1] = system: PPARg:RXRa DBDmut IVT, anti-RXR (DBD mutation: RXRa K156A/R161A, NR concentration 270 nM, RXRa partner concentration 90 nM)
How it was run: (§1)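 Ligand-free nuclear receptor dimers were applied to custom Agilent 4×180K protein-binding microarrays whose double-stranded probes carried direct-repeat seeds, single-nucleotide variants, half-site ablations and random human genomic background sequences in 34-nt variable regions. Incubation lasted 1 h. Binding z-scores were computed against the random background probes from regression-normalized fluorescence.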

[2] = system: PPARg:RXRa IVT, anti-PPARg (NR concentration 270 nM, RXRa partner concentration 90 nM)
How it was run: as §1

[3] = system: PPARg DBDmut:RXRa IVT, anti-PPARg (DBD mutation: PPARg1 K132A/R137A, NR concentration 270 nM, RXRa partner concentration 90 nM)
How it was run: as §1

[4] = system: PPARg DBDmut IVT, anti-PPARg (DBD mutation: PPARg1 K132A/R137A, NR concentration 270 nM)
How it was run: as §1

[5] = system: PPARg homodimer (NR concentration 180 nM)
How it was run: as §1

[6] = system: PXR:RXRa (NR concentration 270 nM, RXRa partner concentration 90 nM)
How it was run: as §1

[7] = system: PXR homodimer (NR concentration 270 nM)
How it was run: as §1

[8] = system: RARa:RXR (NR concentration 270 nM, RXRa partner concentration 90 nM)
How it was run: as §1

[9] = system: RARa homodimer (NR concentration 270 nM)
How it was run: as §1

[10] = system: RARb:RXRa (NR concentration 270 nM, RXRa partner concentration 90 nM)
How it was run: as §1

Row | Sequence | PBM binding z-score [1] | PBM binding z-score [2] | PBM binding z-score [3] | PBM binding z-score [4] | PBM binding z-score [5] | PBM binding z-score [6] | PBM binding z-score [7] | PBM binding z-score [8] | PBM binding z-score [9] | PBM binding z-score [10]
1 | CGTCCAAGGTCAGAGAAGTCAGTGAATGCCGAGT | 2.46 | 2.18 | -0.292 | -0.903 | 1.38 | 2.55 | 0.728 | 2.86 | 0.262 | 4.68
2 | GCTGCTAGGTGAACTGATGGTCAGCTAAAGCTCG | 3.85 | 2.6 | -0.641 | -1.06 | -0.326 | -0.0218 | -0.684 | 0.388 | -1.4 | 0.944
3 | CAAACAGGGTCAGCTAGGCCAGAGTAGGGACGGC | 2.12 | 2.9 | 0.368 | 0.041 | 1.74 | 2.42 | 0.185 | 3.18 | 0.11 | 3.96
4 | TCTGGTAGATCAAGCAGGTTAAGAAAGCCTGAGT | 1.17 | -0.178 | -0.408 | -0.683 | -0.462 | 0.159 | 0.156 | 0.213 | -0.519 | -0.0969
5 | GATACAGGGTCAGCTAGAGGCAAGAGTATGGAAA | 0.7 | 2.39 | -0.415 | -0.265 | 0.979 | 2.1 | -0.207 | 2.8 | 0.136 | 3.97
6 | CCTACTGGGCCACGAAAGGTCATTGAGTCAGTGA | 5.96 | 6.12 | 0.241 | -0.3 | 3.76 | 5.49 | 1.93 | 5.72 | 1.51 | 4.04
7 | TCTATTAGTTGAAGGGCAACAGACGAGTCCGTTT | 2.12 | 0.473 | 0.759 | 0.516 | 1.01 | 0.991 | 0.988 | 0.764 | 1.52 | 1.55
8 | GCTGCTAGGTCAACTGATGGTCAGCTACAGCTCG | 4.96 | 3.94 | -0.525 | -0.577 | 1.97 | 1.62 | -0.454 | 2.71 | -0.247 | 4.15
9 | GCTAGTTGGTCAGTAAAAGGTCTCACACCGGTCG | 0.501 | 0.748 | 0.0123 | -0.176 | 0.542 | -0.0714 | 0.00189 | 0.298 | -0.00415 | 1.19
10 | TAGCCTAGGTCATGGGCCAGTATTCCACGCGAAC | 1.55 | 3.11 | 0.483 | -0.959 | 1.79 | 1.75 | -0.956 | 2.95 | -0.638 | 3.78
11 | CCTAGCAGGCCAGGGTCACTAAAGCATTTCGCTT | 0.051 | 0.519 | -1.03 | -1.22 | 0.403 | 2.21 | -0.725 | 2.96 | -0.568 | 2.35
12 | CCTACTGGGCCATTCAGAGGTCATTCATCATATG | 4.22 | 4.45 | -0.0468 | 0.03 | 2.18 | 4.81 | 2.5 | 4.07 | 0.581 | 2.9
13 | CCGACTGGGGCAGAAAAGTTACCATACCATCCGG | 1.36 | 0.746 | -1.85 | -1.61 | 0.0393 | -0.593 | -0.395 | -0.848 | 0.0243 | -0.0999
14 | TTACCAAGGTGAAAGGTCGTTGTTGCACGCCTTG | 2.71 | 4.85 | -0.135 | 0.857 | 1.39 | 3.78 | 0.253 | 5.2 | -0.175 | 3.09
15 | ACTAGTTAGTCAGCTGAGGTCACACACAATTCGG | 0.771 | 2.31 | 0.856 | 0.622 | 2.26 | 5.14 | 1.6 | 5.01 | 1.35 | 3.3
16 | CCTAGTTGGTGAAGGTCACACACGCTATAGGTAC | 1.01 | 2.4 | 1.24 | 0.782 | 2.47 | 3.34 | 1.34 | 3.61 | 1.61 | 3.74
17 | CCGGCTGGGGCAAAGGTTACCATACTCAGTACGA | 0.545 | 3.78 | -0.945 | -1.06 | 1.1 | 2.59 | -0.422 | 3.83 | -0.653 | 2.41
18 | TGAATGAGCTTATAAGATCAGGGAACGTTGCAAA | -1.43 | -0.528 | 0.471 | 0.179 | -0.626 | -0.456 | -0.325 | -0.125 | -0.206 | -1.12
19 | GCTGCTAGGTCAGGTTGGTCAGCTATCGGGTACG | 2.93 | 2.58 | -0.776 | -0.675 | 1.22 | 0.328 | -0.458 | 0.73 | -0.348 | 3.46
20 | TCTGCAAGGTCAGTTGGTCAGCTAACGAGCTGCC | 1.67 | 2.69 | 0.998 | 1.09 | 1.99 | 2.09 | -0.237 | 2.67 | -0.428 | 4.43
21 | TCGAGTAGGTTAGGGGCATTCCGAATGGCGTCGA | 2.28 | 1.28 | -1.42 | -0.881 | 0.639 | 0.385 | -0.429 | 0.334 | -0.756 | 1.06
22 | ATCTCTAGGTAACCAAGTCCAGTGAATGCCGAAC | 3.27 | 2.54 | 0.49 | 1.58 | 0.614 | 0.0528 | 0.209 | 0.268 | 0.592 | 0.379
23 | CACACTAGGTCACGAAAGGTCAAAGTCGAATGAC | 7.74 | 8.37 | 3.1 | 1.95 | 5.51 | 7.26 | 2.87 | 7.78 | 2.46 | 5.97
24 | AGTCAAAGTTTAGGACGAGGTAACGTAAAGCACG | -0.369 | 0.311 | 0.476 | 0.0826 | 0.281 | 0.168 | -0.0643 | 0.219 | 0.258 | 1.41
25 | CCCGAAAGGTCGTGCTCAGGTGAGTATACCAAAC | 0.981 | 1.75 | 0.719 | 0.627 | 2.37 | 3.19 | 0.159 | 4.35 | 0.613 | 4.01
